This note sets out measurements from PubChem BioAssay (Tox21).

The nature of experiment [1]: qHTS assay to identify small molecule agonists of the vitamin D receptor (VDR) signaling pathway - cell viability counter screen (AID 743224). Note: nearly all actives have a fitted effect of over 50% in size. Note: potency is the fitted concentration of half-maximal effect. Put shortly:
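Here cell health was gauged by luminescent ATP detection (CellTiter-Glo, 30 min RT) in VDR-bla cells that had been incubated with test compounds for 16 h at 37C and 5% CO2.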

Experiment [2] can be described thus: qHTS assay to identify small molecule agonists of the NFkB signaling pathway - cell viability counter screen (AID 1159515; calls by dose curve; note: nearly all actives have a fitted effect of over 55% in size; note: potency is the fitted concentration of half-maximal effect). In outline: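 5 hr compound treatment of NFkB-bla ME-180 cells (2,000/well, seeded overnight beforehand), followed by reporter substrate for 1.5 hr. CellTiter-Glo added afterward; luminescence after 30 min RT.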
A general note: Quantitative high-throughput screening tests each substance at several concentrations.

Experiment [3] can be described thus: qHTS assay to identify small molecule antagonists of the retinoid-related orphan receptor gamma (ROR-gamma) signaling pathway - cell viability counter screen (AID 1159520). Note: nearly all actives have a fitted effect of over 50% in size. Note: potency is the fitted concentration of half-maximal effect. Put shortly: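 Tet-on ROR gamma CHO cells (1,000/well) were plated 4 hr, given compounds in DMSO for 2 hr at 37 C, then induced with 1 uM final doxycycline for 16 hr. Viability was read as ATP by CellTiter-Glo luminescence after 30 min.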

Experiment [4] has as its target Nuclear receptor ROR-gamma (Homo sapiens) (UniProt P51449). The experiment can be described thus: qHTS assay to identify small molecule antagonists of the retinoid-related orphan receptor gamma (ROR-gamma) signaling pathway (AID 1159521; note: nearly all actives have a fitted effect of over 50% in size; note: potency is the fitted concentration of half-maximal effect). Put shortly: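 Inducible-expression reporter assay: doxycycline (1 uM final) switched on RORγ in CHO cells bearing a ROR response element-luciferase construct, with test compounds present from 2 h beforehand. Decreased luminescence after 16 h defined antagonist activity.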

Experiment [5] in a line: qHTS assay to identify small molecule agonists of the AP-1 signaling pathway - cell viability counter screen (AID 1159525; calls by dose curve; note: nearly all actives have a fitted effect of over 55% in size; note: potency is the fitted concentration of half-maximal effect). Put shortly: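 ME-180 AP-1-bla, 2500 cells/well, Opti-MEM + 0.5% dialyzed FBS; overnight 37 °C; cpd 15-pt titration, 5 h 37 °C; CellTiter-Glo 30 min RT; luminescence read; normalised to TOAB and DMSO controls.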
Experiment [6] can be described thus: qHTS assay to identify small molecule agonists of the RXR signaling pathway - cell viability counter screen (AID 1159529). Note: nearly all actives have a fitted effect of over 50% in size. Note: potency is the fitted concentration of half-maximal effect. Put shortly:
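Counter screen: CellTiter-Glo luminescence. Cells: RXR-alpha-UAS-bla HEK 293T. Medium: 2% charcoal-stripped FBS. Treatment: 16 h, 37 C. Reagent incubation: 30 min, RT.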

Experiment [7] in a line: qHTS assay to identify small molecule antagonists of the retinoid acid receptor (RAR) signaling pathway - cell viability counter screen (AID 1159551). Note: nearly all actives have a fitted effect of over 35% in size. Note: potency is the fitted concentration of half-maximal effect. In outline: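 Seed C3RL4 cells; next day add compound, then retinol to 1 uM final; incubate 6 h at 37 C; add CellTiter-Glo; read luminescence after 30 min at RT.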
Experiment [8] can be described thus: qHTS assay to identify small molecule antagonists of the retinoic acid receptor (RAR) signaling pathway (AID 1159552; note: nearly all actives have a fitted effect of over 50% in size; note: potency is the fitted concentration of half-maximal effect). Put shortly: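 Antagonism of retinol-induced RARE reporter activity was measured in C3RL4 cells. Exposure to compounds and 1 uM final retinol lasted 6 hr at 37 C, with luminescence as endpoint.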
A short description of experiment [9]: qHTS assay to identify small molecule agonists of the retinoic acid receptor (RAR) signaling pathway (AID 1159553). Note: potency is the fitted concentration of half-maximal effect. Put shortly:
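Activation of retinol signaling was monitored via a RARE luciferase reporter in C3RL4 cells. After 6 hr compound treatment at 37 C, detection reagent was added for 30 min at room temperature before luminescence reading.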

Experiment [10] can be described thus: qHTS assay to identify small molecule antagonists of the estrogen related receptor (ERR) signaling pathway from Tox21 library - cell viability counter screen (AID 1224834). Note: nearly all actives have a fitted effect of over 30% in size. Note: potency is the fitted concentration of half-maximal effect. Put shortly: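 CellTiter-Fluor fluorescence measured; ERR cells; 17.5 h compound incubation at 37 C; 30 min reagent step.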
Experiment [11] can be described thus: qHTS assay to identify small molecule antagonists of the vitamin D receptor (VDR) signaling pathway - cell viability counter screen (AID 743225). Note: nearly all actives have a fitted effect of over 50% in size. Note: potency is the fitted concentration of half-maximal effect. Put shortly: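 Same-well multiplex: following 16 h treatment of HEK 293T cells carrying a UAS-driven beta-lactamase reporter with compound and agonist (3 nM final), and a 2 h FRET substrate step, CellTiter-Glo was added and luminescence read after 30 min.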

Experiment [12] deals with Luciferin 4-monooxygenase (Photinus pyralis) (UniProt P08659). The experiment can be described thus: qHTS assay to identify small molecule inhibitors of firefly luciferase (AID 1224835). Note: series mostly up to about 120 µM; nearly all actives have a fitted effect of over 25% in size. Put shortly:
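Quantitative HTS format; KM concentrations of both substrates. Purified P. pyralis FLuc activity quantified from luminescence images.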

Each structure is given as a SMILES string. Values joined by “and” are separate entries in the source; they are usually repeats but may differ in a detail not shown here. Equal entries are not always repeated. Results filed as inconclusive are left out. Values without a mark were called inactive. Active and inactive are the calls of the source. Unless noted, calls come from the whole dose curve; as a rule, active = well fitted curve in the direction sought with a large enough effect in the repeat runs; inconclusive = weak or mixed curves; inactive = no such curve, though single readings can be large; an effect the other way counts as inactive or inconclusive.

Sequence of Luciferin 4-monooxygenase (Photinus pyralis) (P08659 whole entry, looked up): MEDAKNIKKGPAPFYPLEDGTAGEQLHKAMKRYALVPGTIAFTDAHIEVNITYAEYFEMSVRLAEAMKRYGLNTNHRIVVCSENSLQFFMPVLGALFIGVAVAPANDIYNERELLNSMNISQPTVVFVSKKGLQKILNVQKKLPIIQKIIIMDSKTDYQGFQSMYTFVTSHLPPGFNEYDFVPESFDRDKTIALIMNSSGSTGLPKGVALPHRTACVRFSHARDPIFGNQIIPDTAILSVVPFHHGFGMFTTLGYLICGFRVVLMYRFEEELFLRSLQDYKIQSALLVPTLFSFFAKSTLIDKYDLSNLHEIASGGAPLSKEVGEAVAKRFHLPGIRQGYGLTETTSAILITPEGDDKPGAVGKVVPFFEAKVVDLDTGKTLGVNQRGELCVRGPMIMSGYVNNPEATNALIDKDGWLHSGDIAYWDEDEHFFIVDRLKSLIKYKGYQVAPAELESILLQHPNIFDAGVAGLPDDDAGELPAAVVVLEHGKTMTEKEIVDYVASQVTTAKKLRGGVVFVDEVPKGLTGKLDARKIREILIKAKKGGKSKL

In the case of `COc1ccc(C(=O)/C(Br)=C\C(=O)O)cc1`, the Potency result in experiment [1], in experiment [2], in [4], in experiment [5], in experiment [6] and in [7] was “inactive” throughout. For the same compound, in [8], the Potency result is “inactive”. Besides, the Potency in [3] was 48.6 µM (active); in experiment [9] it was 27.3 µM (active); in experiment [10], 54.5 µM (active).
`CCCN(CCC)c1c([N+](=O)[O-])cc(C(F)(F)F)c(N)c1[N+](=O)[O-]`: the Potency in experiment [11] is 21.8 µM (active); in experiment [2], 24.5 µM (active); in experiment [3] it was 30.5 µM (active); in experiment [4], 21.6 µM (active); in experiment [5], 13.8 µM (active); in [6], 13.8 µM (active). Further, the Potency in experiment [7] is 60.9 µM (active); in experiment [8], 30.5 µM (active); in experiment [10] it was 48.4 µM (active). The Potency result in experiment [12] is “inactive”.
Regarding `Cc1c(C)c2c(c(C)c1OC(=O)CCC(=O)O)CC[C@@](C)(CCC[C@H](C)CCC[C@H](C)CCCC(C)C)O2`, the Potency result in experiment [1], in [11], in experiment [2], in experiment [7], in experiment [8] and in experiment [9] was “inactive” throughout. Moreover, the Potency result in experiment [10] and in experiment [12] was “inactive” in each case. Also, the Potency in experiment [3] and in experiment [4] was 27.6 µM (active) each time.
As for `Oc1ccc2cc(SSc3ccc4cc(O)ccc4c3)ccc2c1`, the Potency entry in [1], in experiment [2] and in [5] was “inactive” each time. Also, the Potency is 48.6 µM (active) in experiment [3]; 48.6 µM (active) in experiment [4]; 7.7 µM (active) and 12.2 µM (active) in [8]; 61.1 µM (active) in experiment [10].
On to `CNCc1cc(F)ccc1Oc1ccc(Cl)c(Cl)c1`, for which the Potency entry in experiment [2], in experiment [3], in experiment [5], in [7] and in experiment [12] was “inactive” each time. Further, in [4], the Potency was 34.4 µM (active).
As to `CCCCCCCC[P+](CCCCCCCC)(CCCCCCCC)CCCCCCCC`, the Potency in experiment [1] is 3.45 µM (active); in experiment [11], 13.7 µM (active); in experiment [2], 5.46 µM (active); in experiment [3], 6.82 µM (active); in experiment [4], 1.71 µM (active); in experiment [5], 12.2 µM (active). The Potency in experiment [6] is 3.87 µM (active); in experiment [7] it was 54.2 µM (active); in experiment [10], 9.63 µM (active).
As for `[Cl][Bi]([Cl])([c]1ccccc1)([c]1ccccc1)[c]1ccccc1`, the Potency in [1] is 3.87 µM (active); in experiment [11], 2.44 µM (active); in experiment [2], 54.6 µM (active); in experiment [3] it was 12.1 µM (active); in experiment [4], 2.16 µM (active); in experiment [6] it was 2.74 µM (active). Moreover, the Potency in [7] is 54.2 µM (active); in experiment [8] it was 3.83 µM (active); in experiment [10] it was 13.6 µM (active).
Consider `CCCCCCCCS(=O)C(C)Cc1ccc2c(c1)OCO2` (stereo not given), for which the Potency is 50 µM (active) in experiment [1] and 44.5 µM (active) in experiment [11]. Moreover, the Potency entry in experiment [2], in [3], in experiment [4], in experiment [5] and in experiment [12] was “inactive” each time.
In the case of `O=C(NO)C1(NS(=O)(=O)c2ccc(Oc3ccc(F)cc3)cc2)CCOCC1`, the Potency result in experiment [1], in experiment [11], in experiment [2], in experiment [3], in [4] and in experiment [5] was “inactive” each time. Also, the Potency result in [6], in experiment [7], in experiment [8], in experiment [9], in [10] and in [12] was “inactive” each time.
